Laboratory results as given in ChEMBL document CHEMBL4513216, “Probing the Open Global Health Chemical Diversity Library for Multistage-Active Starting Points for Next-Generation Antimalarials” (ACS Infect Dis, 2020).
Out of some 69,000 compounds screened, about 8,600 (12%) showed an effect of 50% or more. For the sample, strong results were picked, then their nearest neighbours and some compounds at random.

What follows are compounds tested on Plasmodium berghei (assay: Screen against P. berghei liver stage (PbLuc), transformed with Luciferase, at 10uM). Settings: tested at 10 uM.
Assay type: functional, HepG2

Row | Compound | INHIBITION
1 | Cc1ccccc1N1CCN(C(=O)c2cscn2)C(C)C1 (stereo not given) | 10.3%
2 | O=C(O)c1cc(-c2cn[nH]c2)cc(S(=O)(=O)N2CCSCC2)c1 | -4.927%
3 | COC(=O)c1cc(CN2CCN(c3ncccc3C)CC2)ccc1O | 71%
4 | Cc1nc2ccccc2nc1CN(C)CC1CCCN1c1cccnn1 (stereo not given) | 10.2%
5 | CN(C)c1ccc(CNC(=O)NCCc2cccs2)cn1 | -11.9%
6 | O=c1oc(-c2cccs2)nn1CC(O)c1ccccc1F (stereo not given) | 35.4%
7 | Cc1cccc(CN2CCC3(CCN(c4ncccn4)C3)C2=O)c1 (stereo not given) | -23.3%
8 | CCOCC1CN(S(=O)(=O)C2CC2)Cc2ncn(CC3CC3)c21 (stereo not given) | 7.53%
9 | CCn1cnnc1CNC(=O)c1ccc(Cl)cc1I | 44.1%
10 | Cc1ccc(N2CC[C@H]3O[C@@H](C(=O)N4CCCCO4)CC[C@H]32)nn1 | 3.69%
11 | Cc1c(O)oc(-c2ccc(Br)cc2)nc1=O | 55.5%
12 | CC(NC1CCSCC1)c1ccccc1-n1cccn1 (stereo not given) | -4.12%
13 | Cc1ccc(N2CC3(CCN(Cc4nccn4C)C3)CC2=O)s1 (stereo not given) | 15.9%
14 | O=C(C1CCCC1)N1CCCC2(CCN(c3cnccn3)CC2)C1 | -9.74%
15 | CN(Cc1ccsc1)C(=O)c1nc(N2CCCCC2)ncc1Cl | 26.7%
16 | CCCS(=O)(=O)N1CCC2(CC1)CN(c1ccccn1)CCO2 | 0%
17 | Cc1noc([C@]23COC[C@H]2CN(C(=O)CN(C)C)C3)n1 | 46.6%
18 | Cc1ccc(CC2COc3ccccc3C2)c(N)n1 (stereo not given) | -6.18%
19 | O=C1CC(N(C(=O)CCc2c[nH]c3ccccc23)C2CC2)C(=O)N1 (stereo not given) | 41.8%
20 | Cc1cnn(C2CCCN(C(=O)c3ccc(-n4cnnn4)cc3)C2)c1 (stereo not given) | 47.4%
21 | COCC(=O)N1CCN(C(=O)c2scnc2C)CC1 | 21.3%
22 | O=C(c1ccc2[nH]nnc2c1)N1CCC(Nc2cccnn2)CC1 | 33.3%

Row | Compound | INHIBITION
23 | CC(C)Cn1cncc1CNC(=O)c1cccc(CC2CCNCC2)c1 | 42.3%
24 | CC(C)C1CN(C(=O)c2ccccc2)CCS1 (stereo not given) | 61.3%
25 | COc1ccc(C(=O)N(C)Cc2cccc(C#N)c2)c(OC)c1OC | 50.1%
26 | O=C(C1CC1)N1CCC2(CC1)CNCc1ccccc12 | 74.8%
27 | CCN1CCOCC12CCN(c1cnccn1)CC2 | 32.1%
28 | Cn1ccc(C(=O)N2CCCC(Cc3cnc4ccccc4c3)C2)n1 (stereo not given) | -0.371%
29 | CNc1cc(C)nc(NC2CCCN(C3Cc4ccccc4C3)C2)n1 (stereo not given) | 79.4%
30 | CC(C)c1[nH]c2ncccc2c1CN1CCOCC1 | -21.6%
31 | Cn1ncc2c(N3CCCC(C)(O)C3)nc(C(C)(C)C)nc21 (stereo not given) | 19.2%
32 | CN1[C@H](CN2CCCC2)C[C@@H]2CN(C(=O)c3ccsc3)CC[C@@H]21 | 28.4%
33 | Cc1ccc(S(N)(=O)=O)cc1C(=O)NC1CCCN(C)C1 (stereo not given) | 3.46%
34 | CN1CCc2c(CNc3ncccn3)n[nH]c2C1 | 27.5%
35 | O=C(NCc1cccnc1-n1cncn1)c1ccc2c(c1)CCO2 | -0.113%
36 | COC(=O)CNC(=O)CCc1cc(Cl)cs1 | 36.3%
37 | c1ccc(Cc2cccc(C3CCCN3C3CCOCC3)n2)cc1 (stereo not given) | 32.921%
38 | Cc1nc(CNCC(C)c2nc3ccccc3o2)cs1 (stereo not given) | 20%
39 | CCn1nc(C)c(CCNC(=O)C2CCCN(C3CCCC3)C2)c1C (stereo not given) | -23.4%
40 | Cc1ccc(CN(C)c2cc(N3CCCC3CO)ncn2)s1 (stereo not given) | -21.4%
41 | CCC(=O)NCC(=O)NCC1CCN(c2cc(Cl)ccc2C)C1 (stereo not given) | 23.73%
42 | Cc1cc(-n2nc(C)nc2-c2cn(CCN)nn2)ccn1 | 41.5%
43 | Cc1cc(=O)n(CCNS(=O)(=O)c2ccc(F)c(Cl)c2)cn1 | 29.7%
44 | COc1ncc(-c2cc(NC3CCCC3)nc3[nH]ccc23)c(OC)n1 | 66.7%

Row | Compound | INHIBITION
45 | CC(=O)Nc1cccc(Cn2nc(C)nc2C)c1 | 39.7%
46 | Cc1nn(C)c(C)c1C1CCCN1Cc1nc(-c2ccccn2)no1 (stereo not given) | 11.9%
47 | O=C(CO)N1CC[C@@H](N2CCN(c3ccccc3F)CC2)[C@H](O)C1 | 52.6%
48 | CC(NCCCc1cnn(C)c1)c1ccc(Br)s1 (stereo not given) | 45.7%
49 | Cc1ccc(C(=O)N(C)Cc2csc(Br)c2)c(=O)[nH]1 | 21.8%
50 | Cc1cc(=O)[nH]c(-n2nc(C)c(CCC(=O)NCc3cccs3)c2C)n1 | 72.2%
51 | CSCc1nc(CCNC(=O)C(N)c2c(C)n[nH]c2C)cs1 (stereo not given) | 21.2%
52 | O=C(C1CCCO1)N1CCCn2c(nnc2Cn2ccnc2)C1 (stereo not given) | -12.4%
53 | CCc1noc(CNc2ccc(F)cc2OCC2CC2)n1 | -29.9%
54 | Cc1ccc(NC2CCN(C(=O)CCOCC(F)(F)F)CC2)nn1 | 33.3%
55 | CCN1Cc2c(C(=O)NC(C)C)ncn2-c2ccccc2S1(=O)=O | 31.1%
56 | Cc1cc(NC(=O)CN2CCn3c(nnc3C(C)C)C2)no1 | 63.9%
57 | CCCn1ncc(C(=O)NC(C)c2c(C)nn(CC)c2C)c1C (stereo not given) | 9.05%
58 | Cc1nc(N2CCOCC2)ncc1-c1cc(O)nc(N2CCCCC2)n1 | 20.9%
59 | O=C(NCCc1ccccn1)N1CCOC(c2ccccc2Cl)C1 (stereo not given) | -4.63%
60 | Cc1cccc(CN2CC[C@@H]3[C@@H]2CCN3C(=O)c2cc(C)oc2C)n1 | -6.23%
61 | CN(C)CCC1CCN(Cc2ccn(C)c(=O)c2)CC1 | -8.11%
62 | CO[C@H]1CC[C@H]2[C@H]1OCCN2C(=O)c1ccc(C)nc1 | -6.39%
63 | O=C(NCCN1CCNC1=O)c1cc(-c2ccc(O)cc2)n[nH]1 | 10.7%
64 | COc1ccccc1NC(=O)c1[nH]nc(C(C)C)c1Br | -101%
65 | CCn1ccnc1CNc1nccc(-c2c(C)nn(C)c2C)n1 | -47.8%
66 | COc1ccc(-n2cnnc2SCC(=O)NC(C)C)cn1 | 64.5%

Row | Compound | INHIBITION
67 | Cn1ccc2c(-c3cc(N4CCOCC4)ncn3)ccnc21 | -3.96%
68 | CCCc1cnc(C)nc1N1CCC(F)(F)CC1 | -40.6%
69 | O=C(Nc1nncs1)C1CSCN1C(=O)C1CCCC1 (stereo not given) | 20.5%
70 | CC(C)NC(=O)Nc1ccc(CNCc2cccc(OC(F)F)c2)cc1 | 38.6%
71 | CC(C)c1ncncc1C(=O)NCCN1CCCCCC1 | 35.4%
72 | NC(=O)CSCC(=O)NCC1CCCC1 | 50.4%
73 | Cn1nnc2c1CCN(C(=O)C1CC1)C2COCCN1CCCC1 (stereo not given) | -6.23%
74 | O=S(=O)(NCc1ccccc1)N(Cc1ccccn1)CC1CCCO1 (stereo not given) | -1.91%
75 | c1ncc2c(n1)CN(Cc1nc(-c3ccoc3)no1)CC2 | -21.87%
76 | O=C(CC(F)(F)F)N1C[C@H]2CC[C@@H](C1)N(Cc1ccccc1)C2=O | 26.9%
77 | Cc1cc(NC(=O)CN2CCN(c3nccs3)C(C)C2)no1 (stereo not given) | 19.2%
78 | COCCC(=O)N1CCC(c2cc3ncc(C)nc3[nH]2)CC1 | 15.9%
79 | Cc1ccsc1C(=O)N1CCC2(CC(C(=O)N(C)C(C)C)=NO2)C1 (stereo not given) | 56.6%
80 | Cc1n[nH]c(CCC(=O)N2CCOC(Cc3ccccc3)C2)c1C (stereo not given) | 7.19%
81 | Cn1cc(C2CCCN2Cc2cscn2)cn1 (stereo not given) | 42%
82 | N#Cc1cccc(C(=O)NS(=O)(=O)c2ccc(C#N)c(Cl)c2)c1 | 50.7%
83 | CNc1cncc(C2CCN(C(=O)c3cnco3)CC2)n1 | 8.53%
84 | COc1ccc(C2CCCN2c2nnc(C)s2)c(OC)c1 (stereo not given) | 15.5%
85 | COCCN1CCC(CNc2nc3ccccc3o2)CC1 | 61%
86 | COc1ccc(C(=O)NCC(c2cccn2C)N2CCN(C)CC2)cc1 (stereo not given) | 6.83%
87 | Cc1ccsc1-c1nnc(C2CCN(Cc3ccc(F)cc3)CC2)o1 | 68.2%
88 | COCC(=O)NCc1cc(=O)n2c(n1)CN(CC1CC1)CCC2 | 26.7%

Row | Compound | INHIBITION
89 | O=C1CC(c2ccc(F)cc2)Cc2[nH]c(=O)c(C(=O)O)cc21 (stereo not given) | -67.9%
90 | CC(=O)N1CCC(c2cncc(N3CCOCC3)n2)CC1 | 41.5%
91 | Cc1cccc(CNC(=O)N(CCCO)C2CCc3ccccc32)n1 (stereo not given) | -14.6%
92 | NC(=O)CN1CC[C@@]2(O)CCCC[C@H]2[C@@H]1c1ccc2c(c1)OCO2 | 17.6%
93 | O=C(C[C@@H]1COC[C@H]2CN(Cc3ccccn3)C[C@@H]12)N1CCOCC1 | 33%
94 | O=C(NCCn1ccnc1)c1ccn(-c2ccccc2F)n1 | 7.27%
95 | O=C1O[C@@H]2CN(c3cnccn3)C[C@@H]2N1CCCc1ccc(F)cc1 | 9.4%
96 | O=C(CN1CCS(=O)(=O)CC1)NC1CCCOc2ccccc21 (stereo not given) | 63.6%
97 | CCO[C@@H]1CC[C@H]2[C@H]1OCCN2CC1CCC1 | 54.7%
98 | CCC(=O)N1CCN(c2ncnc3c(C)nn(C)c23)CC1 | 50.7%
99 | CC(C)(C)n1ncc2c(=O)n(CC(=O)NCc3ccccc3)cnc21 | 84.3%
100 | CCc1nc(C)c(C(=O)NCCNc2ncccc2C#N)s1 | 2.3%
101 | CC(C)CN1CCC(NC(=O)c2ccc(Cl)cc2Cl)CC1 | 90.2%
102 | O=C([C@@H]1CCO[C@@H]2CCN(Cc3ccsc3)C[C@@H]21)N1CCCC1 | 38.1%
103 | CC(C)c1sc(Cl)nc1C(=O)N1CCN(c2ccccc2)CC1 | -1.23%
104 | COC(=O)CNC(=O)CCc1cc(Br)cs1 | 7.19%
105 | CC(=O)N(C)C1CCN(C(=O)c2cccc3c2ccn3C)CC1 | 9.63%
106 | Cc1nnc(CCNC(=O)Nc2ccc(S(C)(=O)=O)cc2)[nH]1 | -30%
107 | COc1ccc(C[C@H]2CN(C(=O)c3cc(C)no3)CC[C@H]2OC)cc1 | -22.1%
108 | CCn1ccc2ccnc(CC3CN(C(=O)c4ccc(F)cc4)C3)c21 | 16.5%
109 | O=C1N[C@H]2OCCC[C@H]2[C@H](c2ccccc2C(=O)O)N1 | -0.495%
110 | CC(C)c1n[nH]c(C(=O)NC(C)c2ccncc2)c1Br (stereo not given) | -9.76%
